Screening results from PubChem.
RAD54 branch: inhibitors of human RAD54 branch migration, primary screen, biochemical, fluorescence, single point; AID 602329, 2012; inhibition, % at 10.4 µM; hit rate 0.14% among 360,000; RAD54 Holliday junction branch migration, FAM/BHQ fluorescence;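 active means mean normalized replicate activity at least 40 and at least half of replicates scoring 40 or more; inconclusive means only one of the two criteria met; inactive means mean below 40 and under half of replicates reaching 40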;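 further: 0% = median of neutral control wells and 100% = median of positive control wells; inhibitors cause a drop in the FAM fluorescence signal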
dFosB activator: activators of delta FosB homodimer, primary screen, biochemical, fluorescence polarization, TAMRA-CDK5 oligo, single point. Protein FosB (Mus musculus), P13346. purified delta FosB; percent of positive-control signal above neutral wells. activation, % at 25 µM. hit rate 0.99% among 340,000;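 active means mean activation above about 17%, with every replicate also reaching it, limit read from the data, passing the limit was not always enough; inconclusive means only one of the two conditions met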
MLL AF4-AF9 inh: inhibitors of AF4 peptide binding to AF9, primary screen, biochemical, AlphaScreen, biotin-AF4 peptide, FLAG-AF9, single point; Protein AF-9 (Homo sapiens), P42568; inhibition, % at 10 µM; hit rate 0.47% among 350,000; AID 651704, 2012;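 active means every replicate reaching a set inhibition limit, whatever the replicate mean, cut at about 25% in these data; inconclusive means mean inhibition reaches that limit but some replicates miss it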;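 further: 0% = plate neutral control median and 100% = total signal loss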
GSIS activator: GLuc luminescence reporter in INS-1E cells, primary screen for activators of glucose-dependent secretion of insulin. INS-1E GLuc reporter insulin secretion, 2-3 h. activation, % at 16.6 µM. hit rate 0.61% among 370,000. AID 743287, 2014;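 active means lowest replicate activation of at least 40%, so every replicate reaches that level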;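 further: 0% = median of neutral control wells and 100% = median of IBMX positive control wells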
RAD52 inh: RAD52 DNA annealing inhibitors, primary screen, biochemical, FRET, single point, set 2; DNA repair protein RAD52 homolog (Homo sapiens), P43351; recombinant RAD52 DNA annealing, FRET fluorescence; inhibition, % at 18.7 µM; hit rate 0.46% among 360,000; AID 651710, 2012;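 active means every replicate showing at least 50% inhibition; inconclusive means mean inhibition at least 50% but not in every replicate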
Target sequence (P43351 whole entry, looked up): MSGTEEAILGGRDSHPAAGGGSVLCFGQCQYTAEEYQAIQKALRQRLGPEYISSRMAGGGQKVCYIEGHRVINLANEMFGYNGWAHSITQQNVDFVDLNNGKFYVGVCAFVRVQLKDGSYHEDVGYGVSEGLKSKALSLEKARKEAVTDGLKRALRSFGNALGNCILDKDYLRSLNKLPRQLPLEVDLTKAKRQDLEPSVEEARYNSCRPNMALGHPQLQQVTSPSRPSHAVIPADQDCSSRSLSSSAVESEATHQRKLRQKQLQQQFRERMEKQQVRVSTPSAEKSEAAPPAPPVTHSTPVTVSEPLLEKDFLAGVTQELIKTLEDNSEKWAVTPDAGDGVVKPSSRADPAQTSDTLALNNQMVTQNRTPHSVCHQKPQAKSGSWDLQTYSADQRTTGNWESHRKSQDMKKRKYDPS
DENV2 CPE rescue: inhibitors of DENV2 cytopathic effect, primary screen, cell-based, plate reader, single concentration; DENV2-infected cells, cytopathic effect rescue; AID 651640, 2012; hit rate 1.7% among 350,000; CPE inhibition, % at 9.99 µM; in the data active means CPE inhibition above about 20%, passing the limit was not always enough; inconclusive means no clear call, values can overlap the other calls; tested in BHK-21 cells;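 further: 0% = median of neutral control wells and 100% = median of positive control wells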
Alpha interfer: AlphaScreen signal interference counter-screen, dose response, artefact control, biochemical, cherry-picked samples, luminescence | shares compounds with MLL AF4-AF9 inh | AC50, µM (titrated, usually from 12 µM), without a hit: top-dose activity change, negative = inhibition | hit rate 45% among 530 | AID 720494, 2013; cut-off not given, nearly all actives have AC50 up to about 14 µM
DNA binder FP: DNA-binding compounds via dye displacement, dose response, artefact control for RAD52 inhibitor project, biochemical, fluorescence polarization, cherry-pick; Salmon sperm DNA/acridine orange FP displacement; hit rate 8% among 1,000; AC50, µM; AID 652128, 2013; shares compounds with RAD52 inh;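 active means fitted half-maximal concentration for signal loss at or below twice the highest dose tested, in every separate run, actives reach about 64 µM in these data; inconclusive means runs disagree, or flat partial signal loss, or poor fit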
The depositor's hits bear a star; i = inactive; ? = inconclusive; . = no result given; ! = a repeat was not active. Compounds with a hit are over-represented: about 3.1% of the library has one in this group of screens.

SMILES	RAD54 branch	dFosB activator	MLL AF4-AF9 inh	GSIS activator	RAD52 inh	DENV2 CPE rescue	DNA binder FP	others
COc1ccc(N=C2S/C(=C\c3ccc(Cl)c([N+](=O)[O-])c3)C(=O)N2CCN(C)C)cc1	24	23*	26*	-24	53*	1	i	Alpha interfer=6.7µM*
C#CCOCCOCCOCCNc1nc(N2CCN(C(=O)CCCCCCCCCCNC(=O)[C@H](CCCCN)n3cc(CCO)nn3)CC2)nc(N2CCN(C(=O)CCCCCCCCCCNC(=O)[C@H](CCCCN)n3cc(CCCC(=O)O)nn3)CC2)n1	-2	-74	55*	.	52*	.	i
Cc1ccc(S(=O)(=O)N(CC(=O)Nc2ccc(F)cc2)C(=O)N2CCN(C)CC2)cc1	-5	2	-3	14	-5	0	.
CN(C)CCNC(=O)c1cccc(-c2cc(NC=O)c3ncc(-c4cccc(C(F)(F)F)c4)n3c2)c1	35	.	36*	124*	74*	9	i	Alpha interfer=-33%
CCOc1ncccc1C(=O)Nc1cccc(S(=O)(=O)N2CCCCC2)c1	-10	-12	-2	2	-1	13	.
CCOC(=O)c1c(NC(=O)C[n+]2ccc(Cc3ccccc3)cc2)sc(C)c1C	.	2	17	-12	50*	-6	i
CO[C@@H]1CN(C)C(=O)c2cc(NC(=O)C3CC3)ccc2OC[C@H](C)N(Cc2ccc(F)cc2)C[C@H]1C	1	.	0	-26	6	0	.
COc1cccc(-c2sc3ccccc3c2-c2ccc(OCCN(C)C)cc2)c1	-5	-21	29*	250	14	-7	.	Alpha interfer=0%
COc1ccc(N2CCN(C(=O)C3CCCN(S(=O)(=O)c4c(C)noc4C)C3)CC2)cc1 (stereo not drawn)	11	-12	28*	11	-7	1	.	Alpha interfer=-5%
Cc1c(C)n(Cc2ccccc2)c2ccc(C(=O)OCCN(C)C)cc12	31	-7	28*	5	66*	-5	i	Alpha interfer=-29%
CNC(=S)N1N=C(c2ccc(Br)cc2)CC1c1ccc(N(C)C)cc1 (stereo not drawn)	.	-4	27*	-3	-97	18	.	Alpha interfer=-30%
CO[C@@H]1CN(C)C(=O)c2cc(NC(=O)c3cc(C)on3)ccc2OC[C@H](C)N(C)C[C@@H]1C	-7	.	-3	8	-15	-6	.
Oc1ccc(Br)cc1-c1cc(-c2ccccc2)n[nH]1	-2	9	.	.	.	.	.
COc1ccc(C(=O)Nc2ccc3c(c2)C(=O)N(C)C[C@H](OC)[C@H](C)CN(C(C)=O)[C@H](C)CO3)cc1	0	.	3	-1	-4	-2	.
CN1CCN(CCCC(=O)c2ccc(C3CCCC3)cc2)CC1	.	-7	17	-5	68*	1	i
CCN(CC)c1ccc(C(=C2C=CC(=[N+](CC)CC)C=C2)c2ccc(N(CC)CC)cc2)cc1	17	7	98*	.	52*	-3	i	Alpha interfer=0.26µM*
C[C@@H]1CN([C@@H](C)CO)C(=O)Cc2cc(NC(=O)Nc3ccc(C(F)(F)F)cc3)ccc2O[C@H]1CN(C)C	7	.	7	-8	-6	6	.
CN(C)c1ccc(C(CN)c2c[nH]c3ccccc23)cc1 (stereo not drawn)	-8	2	30*	-5	84*	-7	i	Alpha interfer=-33%
CN(C)CCCNC(=O)c1ccc(-c2cc(O)c3ncccc3c2)cc1	38	46*	87*	.	101*	.	i	Alpha interfer=1.8µM*
CCC(=O)Nc1ccc2c(c1)C(=O)N(C)C[C@@H](OC)[C@H](C)CN(Cc1ccncc1)[C@H](C)CO2	-10	.	-1	1	-8	?	.
Cc1cc(C)c2nc(C)cc(N/N=C/c3ccc(O)cc3)c2c1	119*	-41	26*	28	94*	-16	?
